According to the supplement of paper PMC7156485:
± gives the standard deviation of the averaged measurements.

Columns and labels:
Details in all cases: concentration: 10 µM; 24 h
[1] = test system: HCC1569; assay: cell number relative to DMSO (% of DMSO); higher = more cells (less growth inhibition / toxicity)
How it was run: (§1)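 Six fields per well were imaged at ×10 after the cells were fixed in 3.7% formaldehyde and stained with a rabbit anti-H1.0 antibody, an AlexaFluor 647 secondary and DAPI. The HCC1569 and TDF cells had been plated at 800 per well in 384-well plates (RPMI, 10% FBS) and treated in triplicate with compounds at 10 µM for 24 h at 37 °C. The values are the median of replicates of H1.0 nuclear intensity or cell number, as percent of the plate control. Smoothing for positional effects was applied to HCC1569 data.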

[2] = test system: TDF; assay: as above
How it was run: as §1

[3] = test system: TDF; assay: H1.0 immunofluorescence intensity relative to DMSO (% of DMSO); higher = stronger H1.0 induction, active = 120 or more
How it was run: as §1

[4] = test system: HCC1569; assay: H1.0 immunofluorescence intensity relative to DMSO (% of DMSO); higher = stronger H1.0 induction, active = 140 or more
How it was run: as §1
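Wherever H1.0 immunofluorescence intensity relative to DMSO is given: TDF is a line of transformed human dermal fibroblasts of mesenchymal origin.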
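Wherever cell number relative to DMSO is given: TDF denotes transformed human dermal fibroblasts of mesenchymal origin.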

Row | Compound | cell number [1] | cell number [2] | H1.0 immunofluorescence intensity [3] | H1.0 immunofluorescence intensity [4]
1 | CCCCCCCCCCCC=CCCCCC(=O)O [6(E)-Octadecenoic acid] | 100 | 101 | 102 (inactive) | 89.5 (inactive)
2 | CCC1(C)CC(=O)NC1=O (configuration not stated) [Ethosuximide] | 102 | 98.8 | 94.1 (inactive) | 88 (inactive)
3 | O=C(O)c1cc(=O)cc(C(=O)O)[nH]1 [Chelidamic acid] | 98.8 | 109 | 90 (inactive) | 96.3 (inactive)
4 | CC(CN1c2ccccc2Sc2ccccc21)N(C)C.Cl (configuration not stated) [Promethazine.HCl] | 104 | 101 | 96.1 (inactive) | 121 (inactive)
5 | CC(=O)OC1CC2CCC3C(CCC4(C)C3CC([N+]3(C)CCCCC3)C4OC(C)=O)C2(C)CC1N1CCCCC1 (configuration not stated) [Vecuronium] | 103 | 95.7 | 99.2 (inactive) | 110 (inactive)
6 | COC1C(OC(=O)C=CC=CC=CC=CC(=O)O)CCC2(CO2)C1C1(C)OC1CC=C(C)C (configuration not stated) [Fumagillin] | 104 ± 1.1 | 98.7 ± 8.4 | 98.9 (inactive) | 91.2 (inactive)
7 | Nc1ccccc1NC(=O)CCCCCCC(=O)Nc1ccccc1 [N~1~-(2-aminophenyl)-N~8~-phenyloctanediamide] | 98.8 | 89.4 | 92.6 (inactive) | 145 (active)
8 | c1ccc(-c2ccc(C(c3ccccc3)n3ccnc3)cc2)cc1 (configuration not stated) [Bifonazole] | 101 | 98.2 | 86.2 (inactive) | 122 (inactive)
9 | Cc1ccc(S(=O)(=O)Cc2nc(-c3ccc(C(=O)NCc4cccnc4)cc3)oc2C)cc1 | 87 | 86.8 | 102 (inactive) | 127 (inactive)
10 | O=C(O)c1cn(C2CC2)c2cc(N3CCNCC3)c(F)cc2c1=O [Ciprofloxacin] | 105 | 107 | 91.7 (inactive) | 102 (inactive)
11 | CC(=O)c1ccc(S(=O)(=O)NC(=O)NC2CCCCC2)cc1 [Acetohexamide] | 105 | 107 | 102 (inactive) | 109 (inactive)
12 | CC(C=CC1=C(C)CCCC1(C)C)=CC=CC(C)=CC(=O)Nc1ccc(O)cc1 [4-Hydroxyphenylretinamide] | 89.9 | 112 | 95.7 (inactive) | 120 (inactive)
13 | CCCCCCC(O)CC=CCCCCCCCC(=O)O (configuration not stated) [Ricinoleic acid] | 98.1 | 104 | 97.7 (inactive) | 101 (inactive)
14 | CCCCNC(=O)NS(=O)(=O)c1ccc(C)cc1 [Tolbutamide] | 102 ± 3.9 | 108 ± 11 | 93 (inactive) | 101 (inactive)
15 | Nc1ccc2ncnc(NCCc3ccc(Oc4ccccc4)cc3)c2c1 [NF-kB Activation Inhibitor] | 66.3 | 70.7 | 106 (inactive) | 164 (active)
16 | NCCCCCCCCCCN [1,10-Diaminodecane] | 101 | 98.7 | 89.4 (inactive) | 88.5 (inactive)
17 | CNC(=O)c1cc2c(cn1)[nH]c1ccccc12 [N-Methyl-beta-carboline-3-carboxamide] | 107 | 111 | 87.9 (inactive) | 85.2 (inactive)
18 | CCN1CCCC1CNC(=O)c1c(OC)ccc(I)c1O (configuration not stated) | 106 | 91 | 96.7 (inactive) | 88.1 (inactive)
19 | NC(=O)c1cc[n+](CC2=C(C(=O)[O-])N3C(=O)C(NC(=O)C(c4ccccc4)S(=O)(=O)[O-])C3SC2)cc1.[Na+] (configuration not stated) [Cefsulodin sodium salt hydrate] | 99.1 | 104 | 94.6 (inactive) | 94.3 (inactive)
20 | CCCCC1=NC2(CCCC2)C(=O)N1Cc1ccc(-c2ccccc2-c2nn[nH]n2)cc1 | 101 | 99.3 | 101 (inactive) | 88.4 (inactive)
21 | O=C(Nc1c(Cl)cncc1Cl)c1ccc(OC(F)F)c(OCC2CC2)c1 | 99.9 | 92.1 | 95.6 (inactive) | 101 (inactive)
22 | CCOC(=O)OC(C)OC1=C(C(=O)Nc2ccccn2)N(C)S(=O)(=O)c2ccccc21 (configuration not stated) [Ampiroxicam] | 105 | 94.9 | 99.6 (inactive) | 116 (inactive)
23 | Cc1cncc2cccc(S(=O)(=O)N3CCCN(C(=O)CN)CC3C)c12.Cl.Cl.O (configuration not stated) [Rho Kinase Inhibitor IV] | 78.3 | 42.8 | 98.4 (inactive) | 131 (inactive)
